In all, about 96,000 compounds went through this assay and about 20,000 (21%) were called active. The list is a sample of the results. Values without a mark were called inactive.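 The calls were made as follows: active = CYP2C19 inhibition above a set limit at 5 µM in the primary screen (cut at about 50% in these data); inactive = the rest.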

Cytochrome P450 2C19 (Homo sapiens), sequence (P33261 whole entry, looked up): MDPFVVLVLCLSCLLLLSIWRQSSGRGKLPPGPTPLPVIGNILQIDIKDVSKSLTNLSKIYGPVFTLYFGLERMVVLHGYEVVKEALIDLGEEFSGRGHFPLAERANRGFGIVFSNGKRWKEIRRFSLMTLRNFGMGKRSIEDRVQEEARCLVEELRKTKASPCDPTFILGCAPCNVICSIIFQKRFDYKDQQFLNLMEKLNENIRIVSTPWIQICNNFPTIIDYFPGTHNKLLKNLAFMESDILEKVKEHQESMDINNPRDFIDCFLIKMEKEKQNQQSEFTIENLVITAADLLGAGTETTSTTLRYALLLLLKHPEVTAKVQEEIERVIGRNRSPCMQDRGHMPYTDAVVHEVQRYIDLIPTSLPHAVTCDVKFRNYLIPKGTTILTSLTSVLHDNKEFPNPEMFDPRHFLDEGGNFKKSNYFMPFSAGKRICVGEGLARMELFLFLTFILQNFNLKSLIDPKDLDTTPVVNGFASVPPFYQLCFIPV

This assay concerns the target Cytochrome P450 2C19 (Homo sapiens) (UniProt P33261). Kind of assay: blockers of cytochrome P450 2C19 activity – biochemical, luminescence, ADME assay, primary screen (AID 778).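 Also: plate controls were negative control wells for no effect and 2.5 mM tranylcypromine positive control for full effect.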 Particulars: CYP2C19 Supersomes, luciferin-H EGE luminescence, 30 min; at 5 µM; active compounds read high.
By inhibition is commonly meant the relative decrease from the control value, in per cent. Take `CC(=O)c1ccc(Cc2ncc(C(F)(F)F)cc2Cl)s1`: the inhibition was 16.5%. Turning to `COC(=O)c1c(NC(=O)CSc2nncs2)sc2c1CCCCC2`, the inhibition is 82.9% (active).

As for `Cc1ccc(-c2cc(C(=O)N/N=C/C=C/c3ccco3)c3ccccc3n2)cc1C`, the inhibition was -4.3%.

For the compound `CN(C)C(=O)c1cc(Br)ccc1Cl`, the inhibition is 4%. In the case of `Cn1c(C(=O)NCCc2ccsc2)cc2c(=O)n(C)c3ccccc3c21` it was 11.7%. In the case of `Cc1cccc(C)c1NC1=NC(=S)N(c2ccc(N(C)C)cc2)C1(C)C` it was -1%; in that of `C=CCn1c(SCC(=O)Nc2nc3ccccc3s2)nnc1-c1ccccc1O`, 54.6% (active); in that of `CCN(CC)C(=O)N1CCN(C(=O)c2ccc(C)cn2)CC1`, 4.3%. For `COc1ccc(NC(=O)c2ccc(OC)cc2)cc1`, the inhibition was -5.6%.

For `O=C(Nc1ccc(NC(=O)c2cccs2)cn1)c1ccco1`, the inhibition was 17.3%. In the case of `CCc1nnc(NC(=O)CSc2nnc(-c3ccncc3)n2Cc2ccccc2)s1` it was 41.3%; in that of `CCc1nnc(NS(=O)(=O)c2ccc(NS(=O)(=O)c3ccccc3)cc2)s1`, -6.3%; in that of `CCCCn1ccnc1C(=O)c1cccc(S(=O)(=O)N2c3ccccc3CC2C)c1` (configuration not stated), 83.1% (active). In the case of `CSCCC(NC(=O)c1ccco1)C(=O)OCC(=O)Nc1ncc(Cl)c(C)c1Cl` (configuration not stated), the inhibition is 12.9%. In the case of `CC(c1ccccc1)n1c(NCCCn2ccnc2)nc2c1c(=O)[nH]c(=O)n2C` (configuration not stated) it was 55.9% (active); in that of `CCOc1c2ccc(C(=O)NC3CCCc4ccccc43)cc2nn1CC` (configuration not stated), 29.9%.

As to `O=C(Nc1cccc2ccccc12)N1CCN(Cc2ccc3c(c2)OCO3)CC1`, the inhibition was 35.2%.

For `Cc1ccc(C2CC(c3cccc(C)c3)n3nc(N)nc3N2)cc1` (configuration not stated), the inhibition is 45.1%. In the case of `CC12CN(Cc3ccccc3)CC(C)(CN(Cc3ccccc3)C1)C2=NO`, the inhibition is 15.1%. With `FC(F)(F)c1cccc(-c2cc3ccccc3nc2N2CCCC2)c1`, the inhibition was 16.1%. In the case of `CC(C)C(c1nnnn1C1CCCC1)N1CCN(c2ccccc2F)CC1` (configuration not stated) it was 8%.

Turning to `CC/S(CC1CC1(Cl)Cl)=N\S(=O)(=O)c1ccc(C)cc1` (configuration not stated), the inhibition is 9.6%. As for `Cc1ccc(-c2n[nH]c(=S)n2/N=C/c2cc3c(cc2[N+](=O)[O-])OCO3)cc1`, the inhibition is 0.8%. In the case of `CCOC(=O)CNC(=O)CSc1nnnn1-c1cc(C)ccc1C` it was 13.5%. In the case of `CCOc1ccccc1NC(=O)CCc1ccc(C)o1` it was 90.7% (active).

As for `COCC(=O)Nc1ccc(Br)cc1`, the inhibition is 13%. In the case of `CC1CN(Cc2nc3c(c(=O)n(C)c(=O)n3C)n2Cc2cccc(Cl)c2)CC(C)O1` (configuration not stated) it was 35.9%. In the case of `N#Cc1ccc(-c2ccc(Cl)cc2)nc1Oc1ccc(F)cc1` it was 41.8%.

Take `Brc1ccc(/C=N/N2CCN(C3c4ccccc4-c4ccccc43)CC2)s1`: the inhibition was 11.5%. As for `O=C(Nc1ccc2oc(-c3ccc4ccccc4c3)nc2c1)c1cccs1`, the inhibition was -16.3%. In the case of `Cn1c2c(c(=O)n(C)c1=O)[C@@H]1c3c(ccc4ccccc34)OC[C@@H]1CO2` it was 33.8%; in that of `CCOc1ccc(N(CC(=O)NC2CCCCCC2)S(=O)(=O)c2c(C)[nH]c(=O)[nH]c2=O)cc1`, 25.2%; in that of `CC1C(c2ccccc2)=[N+]([O-])C2(CCCC2)N1O` (configuration not stated), 18.6%. In the case of `COc1ccccc1N1CCN(C(=O)c2ccc(S(=O)(=O)N3CCCCC3)cc2)CC1` it was 28.3%; in that of `CCOC(=O)c1ccc(-n2c(C)nc3c(cnn3-c3ccccc3C)c2=O)cc1`, -20.1%. In the case of `O=C(COc1cccc(-n2cnnn2)c1)NCCC1=CCCCC1` it was 89.3% (active). For `Cc1onc(-c2ccccc2)c1C(=O)Nc1ccccc1C#N`, the inhibition was 86.7% (active). In the case of `COc1ccc(C(=O)Nc2nc(-c3ccc(OC)cc3)c(-c3ccc([N+](=O)[O-])cc3)s2)cc1` it was 6.9%; in that of `Cc1nc(NC(CC(C)C)C(=O)O)c2nc(C)oc2n1` (configuration not stated), -8.5%. Regarding `Cc1nn(CC(=O)Nc2ccc3c(c2)nc(CN2CCCCC2)n3C)c(=O)c2ccccc12`, the inhibition is 10.5%.

Turning to `COc1ccc2nc(N3CCCC(O)C3)c(C#N)cc2c1` (configuration not stated), the inhibition was 42.8%. For `Cc1ccsc1C(C(=O)NC1CCCCC1)N(C(=O)Cc1cccs1)C1CC1` (configuration not stated), the inhibition was -2.9%. Turning to `CCN(CC)C(=O)CSc1nnc(C2CCCCC2)o1`, the inhibition is 8.6%. In the case of `CC(=O)Nc1cccc2c1[n+]([O-])c(C)c(C)[n+]2[O-]` it was 5%. In the case of `COc1ccccc1NC(=O)[C@H](COCc1ccccc1)NC(=O)OC(C)(C)C` it was 54.6% (active); in that of `O=C(NNC(=O)c1cccnc1)Nc1ccccc1`, -10.3%. In the case of `COc1ccc(Cc2nnc(NS(=O)(=O)Cc3ccccc3)s2)cc1` it was 9%; in that of `Cc1cc(C)nc(NC2=NCC(=O)N2c2ccc(Cl)cc2)n1`, 4.3%; in that of `Cc1ccc(Nc2nc(CSc3nnnn3-c3ccccc3)cc(=O)[nH]2)cc1`, 16.7%.

As to `Cc1ccc(S(=O)(=O)N2CCC(C(=O)NCC3CCCO3)CC2)cc1` (configuration not stated), the inhibition is 6.5%.

Consider `O=C(Nc1cccnc1)c1noc2c1CCCCC2`, for which the inhibition is 64.2% (active). In the case of `O=C1CCN(C(=O)Nc2ccccc2)N1` it was -3.2%; in that of `COc1ccc(C(=O)CN2C(=O)NC(C)(c3ccc(C)cc3)C2=O)cc1OC` (configuration not stated), 1.3%; in that of `CC(=O)c1c(C)[nH]c(C(=O)NCCCN2CCCC2)c1C`, -10.9%. In the case of `CCN(CC)CC(=O)Nc1nn(-c2ccccc2)nc1C(N)=O` it was -19.9%; in that of `Clc1ccc(C2CC(c3cccs3)n3ncnc3N2)cc1Cl` (configuration not stated), 81.9% (active); in that of `CC(=O)N1Cc2ccccc2CC1C(=O)O` (configuration not stated), -21.6%. In the case of `Cc1ccc(S(=O)(=O)N(C)CC(=O)NC2CCCC2)cc1` it was 11.9%; in that of `CCN(CC)S(=O)(=O)c1ccc2nc(COC(=O)c3n[nH]c4ccccc34)[nH]c2c1`, 9.5%. In the case of `CCOc1ccc(CN2CCCN(C)CC2)cc1`, the inhibition was -4.6%. In the case of `CC1Cc2ccccc2N1C(=O)Cn1cnc2ccccc2c1=O` (configuration not stated) it was 9.8%; in that of `COC(=O)C1(S(=O)(=O)C2(C(=O)OC)CCCC2)CCCC1`, 65.4% (active); in that of `Cc1ccc(/C=N\n2c(-c3ccccc3)n[nH]c2=S)s1`, 4.8%. For the compound `O=C1CC(c2cccc(Br)c2)C2=C(CCCC2=O)N1` (configuration not stated), the inhibition was 11.9%. In the case of `O=C(COc1ccccc1F)NC1CC1` it was -8.2%; in that of `O=C(Nc1cccc2c1CCCC2)C1CCN(C(=O)NC2CCCCC2)CC1`, 2.3%. In the case of `COc1cccc(N(CC(=O)NC2CCCC2)C(=O)Cn2nnc(-c3ccc(C)cc3)n2)c1` it was 28.4%; in that of `COc1cc(Cl)c(C)cc1NC(=O)CSc1nnc(-c2ccco2)n1CC(C)C`, 96.1% (active).

In the case of `Cc1ccc(-c2nnc(-c3ccc(NC(=O)c4cccs4)cc3)o2)cc1`, the inhibition is 22.1%. In the case of `CCOC(=O)c1sc2nc(CSCC(=O)OCc3ccc(C(=O)OC)o3)[nH]c(=O)c2c1C` it was 52.7% (active).

Consider `COc1ccc(C2SCCN2S(=O)(=O)c2ccccc2)cc1OC` (configuration not stated), for which the inhibition was 48.2%.

In the case of `CCOC(=O)Nc1ccc2c(c1)N(C(=O)CN1CCN3CCCC3C1)c1ccccc1CC2` (configuration not stated), the inhibition is 18.2%. In the case of `O=C(O)CN(Cc1ccco1)S(=O)(=O)c1ccccc1` it was -12.5%. Take `CCOC(=O)c1cc2occc2n1CC(=O)NC1CCC(C)CC1` (configuration not stated): the inhibition was 56.3% (active). In the case of `O=C(CCCOc1ccccc1)NCc1ccco1` it was 36.6%; in that of `O=C(CNC(=O)c1ccccc1)NCC(=O)OCc1ccc(Cl)cc1`, 7.3%.

With `CC1CC(C)CN(CC(=O)N2c3ccccc3CCc3ccccc32)C1` (configuration not stated), the inhibition is 24.7%.

With `Cc1noc(NS(=O)(=O)c2ccc(N/C=C/C(=O)c3ccccc3)cc2)c1C`, the inhibition was -5.7%. In the case of `O=C(O)C1CC=C(Cl)CC1C(=O)NCc1ccccc1` (configuration not stated) it was 2.3%; in that of `CC(C)c1ccc(N2CC(C(=O)Nc3nccs3)CC2=O)cc1` (configuration not stated), 59.1% (active).

Consider `Cn1c(SCC(=O)N2CCOCC2)nnc1-c1ccc(NC(=O)c2ccccc2F)cc1`, for which the inhibition is 2.8%. In the case of `COc1ccccc1Nc1nc(N)nc(CN(C)C2CCCCC2)n1` it was -23.9%; in that of `O=C(/C=C/c1ccc(Cl)cc1Cl)c1cccnc1`, 62.6% (active); in that of `O=C(CSC1=Nc2ccccc2C2=NC(c3ccccc3)C(=O)N12)NCC1CCCO1` (configuration not stated), 29.1%.

Regarding `NC(=O)COc1ccc(/C=N/NC(=O)C2CCCN2S(=O)(=O)c2ccc(Cl)cc2)cc1` (configuration not stated), the inhibition is 19.2%. On to `CCCCN(CC)CCNC(=O)c1[nH]c(C)c(C(C)=O)c1C`, for which the inhibition was -8%. Consider `CCOC(=O)N1CCN(Cc2nc3c(c(=O)n(C)c(=O)n3C)n2Cc2ccccc2)CC1`, for which the inhibition is 30%.

Take `O=C(c1ccc(Cl)cc1)c1cnc(Nc2ccccc2)s1`: the inhibition was -10.7%. `CCOC(=O)C1Sc2[nH]c(=O)sc2C(c2ccc(Cl)cc2)C1C(=O)OCC` (configuration not stated): the inhibition was 24.6%. As for `CCCC(C)C(=O)Nc1ccc(NC(C)=O)cc1` (configuration not stated), the inhibition was -6.8%. In the case of `COc1ccc2c3c(c(=O)oc2c1OCC(=O)C(C)(C)C)CCCC3` it was 15.9%; in that of `Cc1cc(OC(=O)c2c(Cl)cccc2Cl)nc(C)n1`, -6.5%; in that of `COc1cccc(/C=N\Nc2nncc(-c3ccccc3)n2)c1`, -7%. As for `COc1ccc(Cn2c(=O)sc3ccccc32)cc1OC`, the inhibition was 99.8% (active). Take `CCc1cc2c(N3CCN(c4nnc(CC)s4)CC3)ncnc2s1`: the inhibition was 52.3% (active). In the case of `COc1cc2c(cc1NC(=O)CN1CCN(S(=O)(=O)c3ccc(F)cc3)CC1)oc1ccccc12` it was 11.9%. Regarding `O=C(CN1CCOCC1)Nc1cc(Cl)ccc1Cl`, the inhibition is 48.8%.

With `Cc1occc1C(=O)NNC(=S)NCC(C)C`, the inhibition was 74.6% (active). As to `Cc1ccc(NS(=O)(=O)c2c(C)[nH]c(=O)[nH]c2=O)cc1C`, the inhibition was 1.6%. In the case of `COC(=O)c1cccc(NC(=O)CSc2nc(C)cc(=O)[nH]2)c1` it was 20.8%; in that of `Cc1nnc(SCc2cc(=O)[nH]c(N3CCN(Cc4ccccc4)CC3)n2)s1`, 50.4% (active); in that of `CCC1(C)Cc2c(sc3nnn(CC(=O)Nc4ccc(Cl)cc4)c(=O)c23)CO1` (configuration not stated), 22.1%.

Values taken from PubChem BioAssay AID778 (Sanford-Burnham Center for Chemical Genomics, 2007).
